Screening results from PubChem BioAssay.
Rows were chosen to be rich in hits. Some 3% of all compounds tested hit in one or more screens of this group.
KDM5B inhibitor = KDM5B demethylase inhibition | KDM5B demethylase, FDH-coupled NADH fluorescence (FDH is formaldehyde dehydrogenase) | Q9UGL1 | Potency, µM (highest dose often 57.7 µM), hits mostly inhibitors | 2.6% of 220,000 active; further: nearly all actives have a fitted effect of over 70% in size
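Compound dilutions met 200 nM (final) KDM5BΔAP for 10 min at room temperature before substrate addition. The substrate mix held 12.5 µM H3K4me3 with cofactors 25 µM α-ketoglutarate and 50 µM Fe²⁺. NADH signal gain over 30 min defined activity.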
SNCA expr inhib = SNCA gene expression inhibition; Potency, µM (highest dose often 57.2 µM), usual class: inhibitors; 0.17% of 140,000 active; HEK-293 SNCA-luciferase knock-in, luminescence, 24 h; further: nearly all actives have a fitted effect of over 45% in size
SNCA viab count = cell viability loss counter-screen; HEK-293-SNCA-luc viability, GF-AFC fluorescence, 24 h; Potency, µM (top dose mostly 57.1 µM), actives largely listed as cytotoxic; 0.12% of 150,000 active; further: nearly all actives have a fitted effect of over 30% in size
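HEK-293-SNCA-luc cells (1500/well) plated 24 h, then exposed 24 h to a dilution series; GF-AFC added 30 min at 37C, fluorescence 405/540 nm; normalised to medium-only and DMSO wells, Hill fit.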
IP6K1 inhibitor = IP6K1 kinase inhibition. IP6K1 kinase, ADP-Glo luminescence, 2 h; stronger effect = lower value. activity change, % (series mostly up to about 58 µM). 0.81% of 140,000 active. AID 1645851; in the data active means activity change below about -25%
Target sequence (Q92551 whole entry, looked up): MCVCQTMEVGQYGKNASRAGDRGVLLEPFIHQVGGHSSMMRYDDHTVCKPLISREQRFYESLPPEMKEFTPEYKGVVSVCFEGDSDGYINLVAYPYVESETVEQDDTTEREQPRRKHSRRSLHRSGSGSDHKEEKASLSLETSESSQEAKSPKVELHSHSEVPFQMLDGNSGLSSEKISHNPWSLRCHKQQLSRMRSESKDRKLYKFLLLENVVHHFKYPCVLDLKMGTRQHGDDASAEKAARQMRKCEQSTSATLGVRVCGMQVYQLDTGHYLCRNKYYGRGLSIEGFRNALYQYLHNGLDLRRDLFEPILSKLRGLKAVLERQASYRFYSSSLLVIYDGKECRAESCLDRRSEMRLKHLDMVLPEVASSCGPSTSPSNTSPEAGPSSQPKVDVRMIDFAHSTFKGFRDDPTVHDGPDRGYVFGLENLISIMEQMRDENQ
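ADP-Glo luminescence measures ADP made by human IP6K1 during a 2 h RT reaction with ATP/IP6 (mix at 1.3 mM/130 uM); top library doses 57.5 and 19.1 uM final.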
Hits are given with their value; 0 = inactive; ? = inconclusive; - = no result given. Unless noted, the call rests on the fitted dose curve; in most records, active means well fitted curve in the direction sought with a large enough effect; inconclusive means small, poorly fitted or top-dose-only effect, or another doubt; inactive means no such curve, though single readings can be large; an effect the other way counts as inactive or inconclusive.

SMILES | KDM5B inhibitor | SNCA expr inhib | SNCA viab count | IP6K1 inhibitor
COc1ccc(NC(=O)N2CCc3nc4cc(-c5ccccc5)[nH]n4c(=O)c3C2)c(C)c1 | 10µM | 0 | 0 | 0
COCCCNC(=O)C(C)(C)Oc1nn(Cc2cccc(Cl)c2)c2ccccc12 | ? | 32µM | ? | 0
O=C(NCc1nnc2c(-c3nc(C4CC4)no3)cccn12)c1ccc(F)c(F)c1 | ? | 0 | 0 | 0
CCC(CC)C(=O)NC[C@@H]1C=C(C)[C@H](Cc2nc3c(C)cccc3[nH]2)C[C@H]1C(C)C | 0 | ? | 14µM | 0
CCNc1c(NC(=O)Nc2cccc(C)c2C)c(=O)oc2ccccc12 | 0 | - | - | -
COc1ccc(F)c(CN2CCCC3(CCN(c4cc(C)nc(N)n4)C3)C2)c1 (stereo not drawn) | ? | 0 | ? | 0
Cc1ccc2oc(C(=O)N[C@H]3COC[C@H]3Cc3cc(C)no3)c(C)c2c1 | 15.8µM | 0 | 0 | 0
CC(=O)c1sc(NC(C)C)c(C#N)c1N | 0 | - | - | -
O=C(CSc1nnc(-c2ccc(Cl)cc2)o1)c1ccc([N+](=O)[O-])cc1 | 0 | 0 | 0 | 0
COc1ccc2nc([C@H]3CCN(CCCc4ccccc4)C3)[nH]c2c1 | ? | 0 | 0 | 0
O=C(OCc1nnnn1-c1ccccc1)C1(c2ccccc2F)CCCC1 | 0 | - | - | -
COc1ccc(C(=O)NCC(C)O)cc1 (stereo not drawn) | 0 | - | - | -
Cc1ccc(CN2CCn3c(nn(-c4ccc([N+](=O)[O-])cc4)c3=O)C2)cc1 | ? | 0 | 0 | 0
Cc1nn(-c2ccccc2)c2c1C(C)N(C1CCCN(C(=O)c3ccccc3F)C1)C2=O (stereo not drawn) | - | - | - | 0
O=C1COc2ccc(-c3ccncc3)nc2CN1Cc1ccc(C(F)(F)F)cc1 | 39.8µM | ? | 0 | 0
CC[C@@H](Nc1ncnc2c1CN(C1CCNCC1)C(=O)CN2C)c1ccccc1 | ? | 0 | 0 | 0
CC(C)c1noc(-c2ccn3c(CNC(=O)c4ccc(N(C)C)cc4)nnc3c2)n1 | 22.4µM | 0 | ? | 0
CC(C)(C)NS(=O)(=O)c1cccc(NC(=O)c2ccccc2)c1 | 0 | - | - | -
COc1ccc(-c2nc(N3CCOCC3)cc3c2CN(Cc2cnn(C)c2)C3=O)cn1 | 40µM | 0 | 0 | 0
Cc1cc(C[C@@H]2COC[C@@H]2NC(=O)c2cc(C)oc2-c2ccccc2)on1 | 28.2µM | 0 | 0 | 0
CN1CCN(S(=O)(=O)c2cc(Br)cc(C(=O)O)c2)CC1 | 0 | 0 | 0 | 0
COc1ccccc1C(=O)Nc1ccnn1C1CCN(c2cnccn2)CC1 | 28µM | 0 | 0 | 0
O=C(NCCCc1ccccc1)C1CCCN(Cc2cccc(-c3ccsc3)c2)C1 (stereo not drawn) | - | - | - | 0
O=C(c1nc(-c2cccc(C(F)(F)F)c2)c2ccccn12)N1CCOCC1 | 28µM | 0 | 0 | 0
COCCn1c(C)nnc1-c1cc(-c2ccc(OC)c(OC)c2)ccn1 | 31.6µM | 0 | 0 | 0
SMILES | KDM5B inhibitor | SNCA expr inhib | SNCA viab count | IP6K1 inhibitor
O=C(Nc1nn(Cc2ccccc2)c2cccc(N3CCOCC3)c12)C1CCC1 | 25.1µM | 0 | 0 | 0
Cc1ccc(-c2nnc3ccc(NCCc4ccccn4)nn23)nc1 | ? | 0 | 0 | 0
Cc1ccccc1CC(=O)N1CCC[C@H]1c1nc(-c2ccccc2)no1 | 0 | 0 | 0 | 0
O=C(NCCCn1cccn1)c1ccccc1OC1CCN(Cc2ccccn2)CC1 | 0 | 0 | 0 | 0
CC(C)c1ccc(-c2nonc2NC(=O)c2cccs2)cc1 | 0 | - | - | -
O=C(Cc1c(F)cccc1Cl)NCC(=O)N1CCN(c2ccccn2)CC1 | 25µM | 0 | 0 | 0
Cn1nc(-c2nncn2CC2CC2)c2c1CCN(C(=O)C1CC1)C2 | 0 | 0 | 0 | 0
Cc1cc(F)ccc1-c1[nH]nc2ncc(-c3ccc([S+](C)(=O)[O-])cc3)nc12 | 35µM | ? | 0 | 0
O=C(Nc1ccc2oc(C3CC3)nc2c1)c1ccc[nH]c1=O | 0 | - | - | -
CCc1ccc(C(=O)N2CCC(Cc3nc(-c4cccc(OC)c4)no3)CC2)cc1 | 0 | 0 | 0 | 0
COc1ccc(-c2noc(C3CC(=O)N(c4ccccc4)C3)n2)c(OC)c1 (stereo not drawn) | 0 | 0 | 0 | 0
CCC(=O)N1CC(C(=O)N2CCN(c3ccccn3)CC2)C2(CCOCC2)C1 (stereo not drawn) | 32µM | 0 | 0 | 0
COCCNc1ncccc1-c1noc([C@@H]2CCCN2C2CCN(C(C)=O)CC2)n1 | 35µM | 0 | 0 | 0
O=C(N[C@H]1[C@H](O)[C@H](O)C[C@@H]1c1ccc(N2CCOCC2)nc1)c1ccc2c(c1)OCCO2 | ? | 0 | ? | 0
CCCn1cc2c3c(cccc31)CN(C(=O)COc1ccc(F)cc1)CC2 | 32µM | 0 | 0 | 0
CNc1nc2c(s1)C(c1cccc(F)c1)CC(=O)N2 (stereo not drawn) | 28.2µM | ? | 0 | -67.2
COc1ccc(CC(=O)NC2CCN(c3nnc4cccc(C)n34)CC2)cc1 | 28.2µM | 0 | 0 | 0
COc1cc(SC)ccc1C(=O)N[C@H]1C[C@H]2C(=O)Nc3ccc(-c4ccc5c(c4)OCO5)cc3C(=O)N2C1 | 32µM | 0 | 0 | 0
CC(C)CCN1CCc2c(n(Cc3cccnc3)n(CCc3ccccc3)c2=O)C1 | 31.6µM | 0 | 0 | 0
O=C(c1ccoc1)N1CCN(c2nnc3ccccn23)CC1 | 32µM | 0 | 0 | 0
COc1ccc(C(C)NC(=O)c2noc(-c3ccc[nH]c3=O)n2)cc1OC (stereo not drawn) | 32µM | ? | 0 | 0
O=C1Nc2ccc(-c3cccc(C(F)(F)F)c3)cc2C(=O)N2C[C@H](O)C[C@@H]12 | ? | 0 | 0 | 0
O=C(Nc1ccc2c(c1)OCO2)C1CCCN(c2cnn(Cc3ccccc3)c(=O)c2)C1 (stereo not drawn) | ? | 0 | ? | 0
CCN1CCN(c2nc3ccccc3nc2NS(=O)(=O)c2cc(Cl)ccc2Cl)CC1 | 0 | - | - | -
CCCOC(=O)c1ccc(NC(=O)CC(C)(C(=O)O)c2ccccc2)cc1 (stereo not drawn) | 0 | - | - | -
SMILES | KDM5B inhibitor | SNCA expr inhib | SNCA viab count | IP6K1 inhibitor
Cc1ccccc1NC(=O)N1CCc2c(c3cc(F)ccc3n2C)C1 | 28µM | 0 | 0 | 0
COc1ccc(Nc2cc3c(nc2OC)nc(CCc2ccccc2)n3C)cn1 | 18µM | 0 | 0 | 0
NC(=O)C1CN(C(=O)c2nn(-c3ccccc3)c(=O)c3ccccc23)c2ccccc2O1 (stereo not drawn) | 0 | - | - | -
Cc1nc(-c2ccccc2)n(Cc2cc(=O)n3ccccc3n2)c(=O)c1CCO | 22µM | 0 | 0 | 0
COCc1ccc2c(c1)c(OC(C)(C)C(=O)NC1CCOCC1)nn2CCC(C)C | 40µM | 0 | 0 | 0
O=C(O)Cn1ccc2cc(OCCc3cccc(-c4ccc(F)cc4F)c3)cnc21 | 35µM | 0 | 0 | 0
O=C(NC1CCCN(c2nc3ncccc3o2)C1)c1cccc(Cl)c1 (stereo not drawn) | 0 | 0 | 0 | 0
c1cnc(N2CC[C@H](c3nnc(-c4ccncc4)o3)C2)nc1 | 31.6µM | 0 | 0 | 0
Cn1c(N2CCN(C(=O)C[C@H]3NC(=O)c4ccccc4NC3=O)CC2)nc2ccccc21 | 0 | 0 | 0 | 0
CCc1noc(-c2ccn3c(CNC(=O)c4cc(C)ccc4C)nnc3c2)n1 | 25.1µM | 0 | 0 | 0
COCCNC(=O)[C@@H]1C[C@@H](c2ccc(F)cc2)N([S+](=O)([O-])c2cccnc2)C1 | 35µM | 0 | 0 | 0
Cc1cc(-c2cc3c(ccn3C(C)C)c(C(=O)NCc3c(C)cc(C)[nH]c3=O)n2)ccn1 | 0 | 0 | 0 | 0
